Screening results from PubChem.
CHX counter: counter-screen hit for Shiga toxin inhibitors, cycloheximide. max response, %. 300,000 tested, 12% active. AID 2314. cell reporter, cycloheximide protein synthesis inhibition counterscreen; in the data active = max response mostly above about 13%, no sharp cut-off; inactive = mostly below about 14%; also: read at 38.3 µM for the half of the compounds with a filed dose; 0% is about no effect
SARS PLpro yeast: SARS-CoV PLP inhibition in yeast | 330,000 tested, 0.19% active | Potency, µM (top dose mostly 32.9 µM), for inactives: at the highest dose activity, positive = growth rescue, hits mostly activators | S. cerevisiae expressing SARS-CoV PLpro, growth rescue; calls by dose curve; also: potency is read from the fitted curve at half-maximal effect; 0% is about no effect; nearly all actives have a fitted effect of over 55% in size
AMA1-RON2 inh: AMA1-RON2 (P. falciparum) interaction inhibition | AlphaScreen AMA1-biotinylated RON2 peptide binding | Potency, µM (series often up to 58.2 µM), for inactives: at the top dose activity change, negative = inhibition, most hits filed as inhibitors | 360,000 tested, 0.2% active;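 also: potency is read from the fitted curve at half-maximal effect; 0% = vehicle wells and -100% = peptide control; nearly all actives have a fitted effect of over 45% in size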
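AMA1 (3D7) with his tag at 25 nM final met compounds first, then biotinylated RON2 peptide at 25 nM; detection used donor plus acceptor beads, 10 µg/mL apiece, read by AlphaScreen after 30 min at room temperature.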
Shiga inhibitor: blocks Shiga toxin action in Vero cells; inhibition, % at 38.7 µM; Vero cells, Shiga toxin protein synthesis inhibition reporter; 290,000 tested, 9.2% active; AID 2315; in the data active = inhibition mostly above about 28%, no sharp cut-off; inactive = mostly below about 43%; also: 0% is about no effect
Pf growth 96h: P. falciparum growth inhibition at 96 hours; 320,000 tested, 6.9% active; P. falciparum luciferase reporter growth, 96 h; Potency, µM (series often up to 28.7 µM), for inactives: at the top dose activity change, negative = inhibition, actives largely listed as inhibitors; AID 504834; also: potency is read from the fitted curve at half-maximal effect; % is scaled to controls: 0 for no effect and ±100 for the full control effect
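Luminescence readout: decreased luciferase signal marks inhibited growth of reporter-expressing P. falciparum in infected red cells (2% hematocrit, 0.05% parasitemia final), exposed to compound two generations (96 h, 37 C, 5% CO2).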
Pf growth 48h: inhibits P. falciparum growth in the first generation, 48 h | P. falciparum luciferase growth in erythrocytes, 48 h | Potency, µM (series often up to 28.7 µM), for the others: top-dose activity change, negative = inhibition, actives largely listed as inhibitors | 310,000 tested, 5.9% active; also: potency is read from the fitted curve at half-maximal effect; % is scaled to controls: 0 for no effect and ±100 for the full control effect
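Here the parasites carry a stable luciferase gene and grow inside erythrocytes in Albumax-based RPMI medium with compound for one erythrocytic cycle. Activity is scored as loss of luminescent signal.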
An asterisk follows results filed as active; ? = inconclusive; / = not tested or not shown; [ ] = another dose, or the depositor's remark. Hits are enriched below; roughly 19% of the tested compounds scored in any of these assays. Unless noted, calls follow the shape of the dose curve; as a rule, active = well fitted curve in the direction sought with a large enough effect; inconclusive = small, poorly fitted or top-dose-only effect, or another doubt; inactive = no such curve, though single readings can be large; an effect the other way counts as inactive or inconclusive.

SMILES	CHX counter	SARS PLpro yeast	AMA1-RON2 inh	Shiga inhibitor	Pf growth 96h	Pf growth 48h
COc1ccccc1NC(=O)CCSc1nc(C)cs1	-3	-6%	12%	-5	84%	13%
Cc1ccc(C(=O)N/N=C2\CCc3ccccc32)c(C)c1	63*	-13%	-6%	152*	?	166%
COc1ccc2oc(C(=O)Nc3nc(C)cs3)c(C)c2c1	/	-4%	-2%	/	63%	72%
CCCNCCC(c1ccco1)c1ccccc1OC (centres undefined)	7	3%	-4%	17	23%	-35%
O=C(C=Cc1ccc2c(c1)OCO2)C1CC1	/	/	-3%	/	/	/
CC(=O)c1c(C)[nH]c(C(=O)OCCOc2ccccc2)c1C	23	-1%	-7%	47*	374%	466%
O=S(=O)(c1ccccc1)[C@@]1(c2ccc(Br)cc2)C[C@@H]2ON=C(c3ccccc3)[C@@H]2C1	/	-1%	-1%	/	?	?
CCN(c1ccccc1)S(=O)(=O)c1ccc(OC)c(NC(=O)c2cc(Cl)ccn2)c1	/	-5%	-10%	/	6.6µM*	?
c1ccc2sc(NC3=NCCN3)nc2c1	30*	-82%	-1%	65*	41%	76%
O=C(Nc1ccc(Cl)cc1)Nc1ccon1	15*	-3%	-15%	29*	9%	29%
O=C(CC(c1ccccc1)c1ccccc1O)NCc1ccccc1Cl (centres undefined)	-4	-6%	-1%	-11	?	?
Cc1cc(C)c2[nH]c(O)c(N=NC(=S)NCC3CCCO3)c2c1 (centres undefined)	-4	-6%	53%	-6	?	?
O=C(CC1(O)C(=O)Nc2ccccc21)c1ccccc1O (centres undefined)	-3	0%	1%	-10	?	4%
OCCCNc1nc(-c2ccccc2)c2cc(Br)ccc2n1	5	-3%	0%	-5	1.7µM*	-9%
CN(C)CCNc1nc2sc3c(c2c(=O)n1-c1ccccc1)CCCCC3	-3	2%	-3%	-16	-27%	-18%
CCOC(=O)CC1c2nc3ccccc3cc2CN1C(=O)OCC (centres undefined)	/	/	14%	/	/	/
O=C(NCC1CCCO1)c1onc(CSc2ccc(F)c(F)c2)c1C(=O)O (centres undefined)	-4	3%	3%	-12	45%	-15%
CCOC(=O)c1c(C)n(C)c2ccc(OC)c(NC(=O)CN3CCC(C(=O)OCC)CC3)c12	10	-1%	11%	-3	3.3µM*	?
Cc1nn(CC(=O)c2ccccc2Cl)c(C)c1[N+](=O)[O-]	48*	-2%	1%	93*	151%	129%
CN(C)/C=N/c1cnc(C(=O)c2ccc(Cl)cc2)n1C	45*	-1%	-20%	83*	5%	131%
O=C(C[n+]1ccc(Cc2ccccc2)cc1)Nc1ccccc1	25	6%	4%	39*	?	-29%
CC(C)CCNC(=O)/C=C/c1ccc(Br)cc1	37*	-25%	7%	100*	-18%	26%
CCOC(=O)/C=C/C(=O)Nc1ccc(S(=O)(=O)N2CCCCCC2)cc1	-2	1%	9%	1	12µM*	-9%
O=C(CN1C(=O)S/C(=C\C=C\c2ccccc2)C1=O)Nc1ccc(O)cc1	72*	-9%	5%	65*	-16%	25%
Cc1c(C(=O)NC(=S)Nc2ccc(NC(=O)c3cccs3)cc2)oc2ccccc12	-5	-38%	0%	-15	?	-9%
SMILES	CHX counter	SARS PLpro yeast	AMA1-RON2 inh	Shiga inhibitor	Pf growth 96h	Pf growth 48h
c1ccc2c(c1)CCN(c1nc3ccccc3n3cnnc13)C2	-2	-7%	-1%	-6	?	/
COc1ccc(NC(=O)CN2CCC(NC(=O)c3ccc(OC)cc3)CC2)cc1	-1	-2%	0%	/	0%	-2%
COCCCNc1oc(/C=C/c2ccccc2)nc1C#N	35*	-6%	0%	74*	-16%	156%
O=C(N/N=C/c1cccc2ccccc12)c1cccnc1	29*	-2%	-2%	39*	12%	/
CC1(C)C(CSc2nc3ccccc3[nH]2)C1(Cl)Cl (centres undefined)	27	-21%	2%	72*	?	5%
O=C1CCCC/C1=C\Nc1ccc(C(=O)O)c(O)c1	17*	0%	5%	62*	31%	58%
CC1(C)O[C@H]2C[C@@H]3[C@H]4CCC5=CC(=O)C=C[C@]5(C)[C@@]4(F)[C@@H](O)C[C@]3(C)[C@]2(C(=O)CO)O1	-3	/	/	7	9.5µM*	?
O=C(Cc1ccc(S(=O)(=O)N2CCOCC2)s1)NCCOc1ccccc1	/	1%	19%	/	-8%	1%
FC(F)(F)c1cccc(N2CCNCC2)c1	-8	-10%	/	11	/	/
COc1ccc(OC(=O)N2C/C(=C/c3ccccc3)C(=O)/C(=C\c3ccccc3)C2)cc1	/	/	-28%	/	/	/
Cc1c(N=C/C=C/c2ccccc2)c(=O)n(-c2ccccc2)n1C	-2	-2%	-4%	-11	/	/
COc1ccc(/C=C/C(=O)NC(=S)NNC(=O)c2c(-c3ccccc3)noc2C)cc1	-1	?	71%	-2	?	53%
O=C(COC(=O)c1ccccc1S(=O)(=O)N1CCCCC1)NCC(F)(F)F	-3	8%	1%	-4	13µM*	-12%
Cc1ccc(NC(=S)NCC(C)C)cc1	35*	25%	8%	40*	22%	21%
COc1ccc(CCNC(=O)CCCOc2cccc(C)c2C)cc1OC	-1	0%	-1%	-3	?	?
O=C(O)COc1cccc(/C=C2/SC(=S)N(Cc3ccccc3)C2=O)c1	-2	-1%	-28%	-1	?	3%
CCN(CC)CCNC(=O)CCc1c(C)nc2c(c(C)nn2-c2ccc(C)c(C)c2)c1C	-3	-1%	-9%	-5	23%	13µM*
CCCS(=O)(=O)NCCc1cc2ccc(C)cc2[nH]c1=O	12*	4%	16%	28*	15%	31%
O=C(Cn1cnc2ccccc2c1=O)NCCC(=O)Nc1ccc2c(c1)OCCO2	4	-2%	15%	35	10µM*	52%
CC1CCCC(NC(=O)CCC(=O)N2CCOc3ccccc32)C1C (centres undefined)	1	-1%	9%	4	9.3µM*	9%
COC(=O)Cc1c(C)c2ccc(OC(=O)c3ccco3)cc2oc1=O	-9	-22%	-2%	-16	-8%	0%
O=C(NCCNC(=O)c1ccc(-c2cc(Cl)ccc2Cl)o1)c1cnccn1	/	/	7%	/	/	/
COCCNC(=O)CCc1nnc(C2(c3ccc(Cl)cc3)CCC2)o1	7	0%	-6%	13	?	12%
O=C(Nc1ccccc1C(=O)N/N=C/c1ccncc1)c1ccccc1	22	-17%	3%	17	?	423%
O=C(Nc1ccc2c(c1)OCO2)c1ccc(Cl)c(S(=O)(=O)N2CCOCC2)c1	16*	-16%	0%	39*	18%	?
